Drawing on PubChem BioAssay AID463173 (ICCB-Longwood Screening Facility, Harvard Medical School, 2010), this text covers survival for 67 molecules.

About 4,300 (8.3%) of roughly 52,000 compounds were called active. Cut-off read from the data, not from the text of the source: active = survival mostly below about 52% (no sharp cut-off); inactive = mostly above about 56%. Shown is part of a subset that was picked to be rich in actives.

In the assay the test system is DeltatarO mutant. Put plainly: S. aureus survival, RN4220 and DeltatarO strains – OD600, teichoic acid synthesis inhibitors, primary screen (AID 463173). The conditions noted are these: S. aureus RN4220 wild type/DeltatarO growth, OD600, 18 h, hits give low values, screened at 18.75 µg/mL (by protocol).
For `COC(=O)c1cc2sc(C)cc2n1Cc1ccc(F)cc1Cl`, the survival was 76% (inactive).
`Cc1cn2c(=O)cc(COC(=O)c3ccc(NC(=O)c4ccccc4C)cc3)nc2s1`: the survival was 101% (inactive).
In the case of `Nc1ccc2nc(C(F)(F)F)[nH]c2c1`, the survival was 95% (inactive).
Regarding `O=C(CSc1nc2c([nH]c3ccccc32)c(=O)n1-c1ccccc1)Nc1cccc(C(F)(F)F)c1`, the survival is -4% (active).
The same measure for `COc1cc(C(CC(=O)Nc2ccc(C)c(F)c2)N2Cc3ccccc3C2=O)cc(OC)c1OC` (configuration not stated): 93% (inactive); for `CCN(CC)S(=O)(=O)c1nnc(NC(=O)COc2ccccc2)s1`: 100% (inactive).
In the case of `CCCN1C(C(=O)c2ccccc2)=C(OC(=O)C(C)(C)C)c2ccccc2S1(=O)=O` it was 53% (inactive); in that of `O=c1c2ccccc2n(Cc2cccc(F)c2)c(=O)n1Cc1ccccc1Cl`, 29% (active); in that of `Cc1cc(NC(=O)Cc2ccccc2)cc(-c2nc3ccccc3o2)c1O`, 79% (inactive).
Take `CC(Sc1nccn1C)C(=O)Nc1ccccc1C#N` (configuration not stated): the survival was 85% (inactive).
The same measure for `Cc1ccc(-c2cc(NC(=O)C(C)Oc3ccccc3F)on2)cc1` (configuration not stated): 33% (active); for `COc1ccc(NC(=O)c2c(NCc3sccc3C)sc3c2CCCCC3)c(OC)c1`: 85% (inactive); for `CCC1CN(S(=O)(=O)c2cc(-c3cc(C)no3)ccc2C)c2cc(C)ccc2O1` (configuration not stated): 52% (active).
In the case of `COc1ccccc1CNc1ccc(-c2nc(-c3ccccc3C)no2)cc1[N+](=O)[O-]` it was 91% (inactive); in that of `CCN1C(=O)CC(C(=O)NC)SC1=Nc1cc(Cl)c(O)c(Cl)c1` (configuration not stated), 75% (inactive); in that of `O=C1[C@@H]2CSC(c3ccc(F)cc3)N2C(=O)N1c1ccc(Cl)cc1` (some centres not stated), 76% (inactive).
In the case of `O=C1CCCC/C1=N\Nc1ccc(N2CCCCC2)cc1`, the survival is 90% (inactive).
In the case of `CCOC(=O)c1c(NC(=O)c2cc(=O)c3c(C)cc(C)cc3o2)sc(C)c1C` it was 61% (inactive); in that of `CCn1cc2nc(SCc3ccc(C)cc3)n(CCc3ccccc3)c(=O)c2n1`, 78% (inactive); in that of `Cc1nc(C)c(C(=O)N/N=C/c2ccc(O)cc2O)cc1C(=O)N/N=C/c1ccc(O)cc1O`, 80% (inactive).
The same measure for `COC(=O)c1c(NC(=O)COc2cc(C)ccc2C(C)C)sc2c1CCC(C)C2` (configuration not stated): 61% (inactive); for `CCSc1nnc2c(n1)OC(c1ccc(OC)c(OC)c1)N(C(C)=O)c1ccccc1-2` (configuration not stated): 53% (inactive); for `Cc1cc(C)nc(NS(=O)(=O)c2ccc(NC(=O)COc3ccc(Cl)cc3C)cc2)n1`: 63% (inactive).
In the case of `Cc1ccc(C)c(NC(=O)CCOc2ccccc2)c1` it was 77% (inactive); in that of `CCOC(=O)C1CCN(C(c2ccc(C)cc2)c2c(O)cc(C)n(CCOC)c2=O)CC1` (configuration not stated), 76% (inactive).
As to `CC(C)c1ccc(NS(=O)(=O)c2ccc3[nH]cc(C(=O)NCC4CCCO4)c(=O)c3c2)cc1` (configuration not stated), the survival is 81% (inactive).
In the case of `O=c1oc2ccccc2cc1-c1cn2cc(Cc3cc(Cl)ccc3Cl)sc2n1` it was 52% (active); in that of `COc1cccc(CNC(=O)c2nn(C)c3c2CSc2ccccc2-3)c1`, 75% (inactive).
In the case of `COc1ccc(-n2c(SCc3nc(-c4ccc(C)cc4)no3)nnc2-c2ccncc2)cc1` it was 57% (inactive).
On to `Cc1ccc(Cn2cnc3nc4c(cc3c2=O)CC(C)CC4)cc1` (configuration not stated), for which the survival is 20% (active).
In the case of `O=C(NCCc1ccccc1)c1ccc2c(c1)N(Cc1ccccc1)C(=O)c1ccccc1S2=O` (configuration not stated) it was 70% (inactive); in that of `COc1ccc(Nc2ncnc3scc(-c4ccc(F)cc4)c23)cc1`, 92% (inactive).
The same measure for `CCOC(=O)c1cnc2c(ccc3ccccc32)c1Nc1ccc(N(C)C)cc1`: 0% (active); for `CC(=O)Nc1c(C)nn(-c2ccccc2)c1N1CCC(C(=O)Nc2ccc(F)cc2Cl)CC1`: 76% (inactive).
In the case of `COc1ccc(CNC(=O)C(C)Sc2nc(-c3ccccc3)cc(C(F)(F)F)n2)cc1` (configuration not stated) it was 165% (inactive).
As for `C=CCNc1nc(-c2ccccc2)cs1`, the survival was 97% (inactive).
In the case of `CCOc1ccc(NC(=O)CSc2nnc(-c3ccncc3)n2-c2ccccc2)cc1` it was 122% (inactive); in that of `CCC(C)NC(=O)c1ccc2c(c1)N(Cc1ccccc1)C(=O)c1ccccc1S2` (configuration not stated), 92% (inactive).
The same measure for `COCCNC(=O)CSc1nc(-c2ccccc2)[nH]c1-c1ccc(OC)cc1`: 80% (inactive); for `CCOC(=O)c1c(C)sc(-c2c(-c3ccc4c(c3)OCCO4)[nH]c3c2c(=O)[nH]c(=O)n3C)c1O`: 106% (inactive).
With `Cc1ccc(C(C)C)cc1S(=O)(=O)Nc1ccccn1`, the survival was 101% (inactive).
The same measure for `O=C(COc1ccccc1Cl)Nc1ccc2oc(-c3ccccc3F)nc2c1`: 67% (active); for `COc1ccc2oc(-c3ccc(C)c(NC(=O)CSc4ccc(Cl)cc4)c3)nc2c1`: 51% (active); for `COc1ccc(-c2cc(C(F)(F)F)n3nc(C(=O)Nc4cccc(Cl)c4C)cc3n2)cc1`: 70% (inactive).
In the case of `O=C(Nc1nnc(S(=O)(=O)Nc2ccccc2)s1)C1CCCCC1` it was 31% (active); in that of `COc1ccc(Cl)cc1NC(=O)Cn1cnc2sc(C)c(S(=O)(=O)N3CCN(c4ccccc4OC)CC3)c2c1=O`, 79% (inactive); in that of `CC(=O)Nc1ccc(S(=O)(=O)N2CCC(NC(=O)Nc3cccc(F)c3)CC2)cc1`, 91% (inactive).
The same measure for `CCCc1noc2c1C1=NNC(=O)C1C(C)(C)C2` (configuration not stated): 76% (inactive).
As for `CC(C)(C)OC(=O)N1CCC(c2c(C(=O)NCc3ccccc3)cnn2-c2ccc(F)cc2)CC1`, the survival was 128% (inactive).
For the molecule `NC(=O)c1cc(S(=O)(=O)NCC2CCC(C(=O)Nc3cccc(Cl)c3)CC2)cs1` (configuration not stated), the survival is 76% (inactive).
In the case of `O=c1ccc(-c2ccccc2)nn1Cc1c(F)cccc1Cl`, the survival was 55% (inactive).
Turning to `Cc1ccc(NC(=O)C2CCN(S(=O)(=O)c3c(C)noc3C)CC2)cc1`, the survival is 105% (inactive).
In the case of `C=C(C)CSc1nc(-c2ccccc2)cc(-c2ccc(OC)cc2)c1C#N` it was 57% (inactive); in that of `Cc1ccc(-c2n[nH]c3c2C(c2cccc(O)c2)N(c2ccc(C(=O)O)cc2)C3=O)cc1` (configuration not stated), 86% (inactive); in that of `COc1cc(C2c3c(-c4ccccc4O)n[nH]c3C(=O)N2Cc2ccncc2)cc(OC)c1OC` (configuration not stated), 82% (inactive).
For the molecule `Cn1c(=O)c2c(-c3ccccc3)n3c(c2n(C)c1=O)C(c1ccco1)Nc1ccccc1-3` (configuration not stated), the survival was 77% (inactive).
Take `Cc1ccc(NC(=O)Cn2nc(-c3ccc(Cl)cc3)c3ccccc3c2=O)cc1`: the survival was 38% (active).
In the case of `CC(CNC(=O)c1ccc2c(c1)nc1n2CCCCC1)c1ccccc1` (configuration not stated) it was 62% (inactive); in that of `Cn1c2ccccc2c2c(C(=O)N3CCN(c4cccc(C(F)(F)F)c4)CC3)cn(C3CCCCC3)c(=O)c21`, 88% (inactive).
As to `CC1(C)CC(NC(=O)CCCC(=O)O)CC(C)(C)N1`, the survival is 81% (inactive).
Take `Clc1ccc(OCc2nc3ccccc3n2Cc2ccccc2)c(Cl)c1`: the survival was 14% (active).
Turning to `CC(NCc1ccc2c(c1)n(C)c(=O)n2C)c1ccccc1` (configuration not stated), the survival was 94% (inactive).
The same measure for `Cc1ccc(N2CCN(C(=O)c3nn(C)c4c3CS(=O)(=O)c3ccccc3-4)CC2)c(C)c1`: 77% (inactive); for `S=C(Nc1ccccc1)N1CCOCC1`: 89% (inactive); for `Cc1ccc(CNC(=O)CCC(=O)N2CC3CCCN3c3ccccc32)cc1` (configuration not stated): 83% (inactive).
As to `Cc1ccc(NC(=O)N2CCN(C(=O)c3nsc4ccccc34)CC2)cc1C`, the survival is -5% (active).
In the case of `Cc1cc(N(C)Cc2ccccc2)n2nc(-c3ccc(C(C)(C)C)cc3)nc2n1` it was 39% (active).
